About 7,900 targets were measured; listed, in parts, are those with a hit and a random draw of the rest. About 0.6% of all pairs of compound and target were hits.
Legend:
Test in all cases: log2 fold change, soluble protein after heating vs DMSO (PISA); higher = thermal stabilisation; K562 cells, 10 uM, 30 min; active = over 0.2 and 3.5 SD of the protein, either way, in both replicates (recomputed)
saracatinib = compound: CN1CCN(CCOc2cc(OC3CCOCC3)c3c(Nc4c(Cl)ccc5c4OCO5)ncnc3c2)CC1 [saracatinib]
How it was run: (§1)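 K562 cells (2×10^6 cells/mL) were treated with 10 μM compound for 30 min, and aliquots were heated for 3 min over 48°C-58°C. Pooled aliquots were extracted in PBS with 0.5% NP-40 at 4°C, and the supernatant after 21,000xg for 90 min was measured by TMTpro 16plex LC-MS/MS with channel sums equalised. Reported thermal stability, relative to control samples and from duplicates, is a log2 fold change.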

sotrastaurin = compound: CN1CCN(c2nc(C3=C(c4c[nH]c5ccccc45)C(=O)NC3=O)c3ccccc3n2)CC1 [sotrastaurin]
How it was run: as §1

alvocidib = compound: CN1CC[C@H](c2c(O)cc(O)c3c(=O)cc(-c4ccccc4Cl)oc23)[C@H](O)C1 [alvocidib]
How it was run: as §1

Tubastatin A = compound: CN1CCc2c(c3ccccc3n2Cc2ccc(C(=O)NO)cc2)C1 [Tubastatin A]
How it was run: as §1

[1] = compound: CNC(=O)C1=CC=CC=C1NC2=NC(=NC=C2Cl)NC3=C(C=C(C=C3)N4CCOCC4)OC
How it was run: as §1

defactinib = compound: CNC(=O)c1ccc(Nc2ncc(C(F)(F)F)c(NCc3nccnc3N(C)S(C)(=O)=O)n2)cc1 [defactinib]
How it was run: as §1

rucaparib = compound: CNCc1ccc(-c2[nH]c3cc(F)cc4c3c2CCNC4=O)cc1 [rucaparib]
How it was run: as §1

[2] = compound: CNc1nc(-c2ccc3c(N)n[nH]c3c2)cc(N2C[C@@H](C(=O)NC3CCCCC3)CC[C@H]2C)n1
How it was run: as §1

encorafenib = compound: COC(=O)N[C@@H](C)CNc1nccc(-c2cn(C(C)C)nc2-c2cc(Cl)cc(NS(C)(=O)=O)c2F)n1 [encorafenib]
How it was run: as §1

[3] = compound: COC(=O)[C@H](CCSC)NC(=O)C1=C(C=C(C=C1)NC[C@H](CS)N)C2=CC=CC=C2
How it was run: as §1

[4] = compound: COC1=CC=C(C=C1)CN2C=CC3=C2C=C(C=C3)C(=O)NO
How it was run: as §1

filanesib = compound: CON(C)C(=O)N1N=C(c2cc(F)ccc2F)S[C@@]1(CCCN)c1ccccc1 [filanesib]
How it was run: as §1

zotarolimus = compound: CO[C@H]1C[C@@H]2CC[C@@H](C)[C@@](O)(O2)C(=O)C(=O)N2CCCC[C@H]2C(=O)O[C@H]([C@H](C)C[C@@H]2CC[C@H](n3cnnn3)[C@H](OC)C2)CC(=O)[C@H](C)/C=C(\C)[C@@H](O)[C@@H](OC)C(=O)[C@H](C)C[C@H](C)/C=C/C=C/C=C/1C [zotarolimus]
How it was run: as §1

idasanutlin = compound: COc1cc(C(=O)O)ccc1NC(=O)[C@@H]1N[C@@H](CC(C)(C)C)[C@](C#N)(c2ccc(Cl)cc2F)[C@H]1c1cccc(Cl)c1F [idasanutlin]
How it was run: as §1

alisertib = compound: COc1cc(Nc2ncc3c(n2)-c2ccc(Cl)cc2C(c2c(F)cccc2OC)=NC3)ccc1C(=O)O [alisertib]
How it was run: as §1

[5] = compound: COc1cc2nc(-c3cc(F)ccc3O)nc(N[C@@H]3CNC[C@H]3C(C)(C)O)c2cc1OC
How it was run: as §1

gefitinib = compound: COc1cc2ncnc(Nc3ccc(F)c(Cl)c3)c2cc1OCCCN1CCOCC1 [gefitinib]
How it was run: as §1

[6] = compound: COc1cccc2cc(-c3nc([C@H]4CC[C@H](C(=O)O)CC4)n4ncnc(N)c34)[nH]c12
How it was run: as §1

lapatinib = compound: CS(=O)(=O)CCNCc1ccc(-c2ccc3ncnc(Nc4ccc(OCc5cccc(F)c5)c(Cl)c4)c3c2)o1 [lapatinib]
How it was run: as §1

pictilisib = compound: CS(=O)(=O)N1CCN(Cc2cc3nc(-c4cccc5[nH]ncc45)nc(N4CCOCC4)c3s2)CC1 [pictilisib]
How it was run: as §1

Measured: log2 fold change

POLR2K (UniProt P53803)
inactive: saracatinib -0.024 | sotrastaurin 0.032 | alvocidib 0.14 | Tubastatin A -0.031 | [1] -0.057 | defactinib 0.034 | rucaparib 0.039 | [2] -0.047 | encorafenib -0.174 | [3] -0.063 | [4] -0.052 | filanesib 0.071 | zotarolimus -0.05 | idasanutlin -0.101 | alisertib -0.005 | [5] 0.134 | gefitinib -0.012 | [6] -0.213 | lapatinib 0.003 | pictilisib 0.117

PPM1G (UniProt O15355)
Chain of UniProt O15355 (O15355 whole entry, looked up): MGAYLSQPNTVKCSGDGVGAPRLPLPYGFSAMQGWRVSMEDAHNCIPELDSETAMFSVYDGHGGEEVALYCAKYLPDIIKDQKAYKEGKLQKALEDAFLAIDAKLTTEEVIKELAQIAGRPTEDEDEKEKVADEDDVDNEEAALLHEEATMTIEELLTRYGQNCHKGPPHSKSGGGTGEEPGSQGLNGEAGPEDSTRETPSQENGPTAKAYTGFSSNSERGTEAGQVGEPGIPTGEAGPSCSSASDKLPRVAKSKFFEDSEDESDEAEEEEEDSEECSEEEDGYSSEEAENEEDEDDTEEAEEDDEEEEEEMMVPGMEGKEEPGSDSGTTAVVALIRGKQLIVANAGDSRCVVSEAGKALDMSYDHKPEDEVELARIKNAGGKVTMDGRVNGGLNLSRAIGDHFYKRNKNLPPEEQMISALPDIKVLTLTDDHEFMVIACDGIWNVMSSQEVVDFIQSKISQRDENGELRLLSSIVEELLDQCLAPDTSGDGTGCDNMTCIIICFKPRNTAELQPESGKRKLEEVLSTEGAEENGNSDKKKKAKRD
inactive: saracatinib -0.086 | sotrastaurin -0.213 | alvocidib -0.165 | Tubastatin A 0.187 | [1] 0.108 | defactinib -0.226 | rucaparib -0.088 | [2] -0.038 | encorafenib 0.085 | [3] -0.104 | [4] -0.011 | filanesib 0.014 | zotarolimus 0.028 | idasanutlin 0.066 | alisertib 0.019 | [5] 0.081 | gefitinib 0.044 | [6] -0.089 | lapatinib -0.052 | pictilisib 0.093

PIK3CB (UniProt P42338)
inactive: saracatinib -0.019 | sotrastaurin 0.01 | alvocidib -0.026 | Tubastatin A 0.001 | [1] -0.011 | defactinib -0.04 | rucaparib 0.014 | [2] 0.042 | encorafenib -0.015 | [3] -0.003 | [4] 0.063 | filanesib 0.007 | zotarolimus 0.042 | idasanutlin -0.041 | alisertib 0.003 | [5] 0.02 | gefitinib 0.048 | [6] 0.01 | lapatinib 0.001
active: pictilisib 0.258

PRKCD (UniProt Q05655)
Chain of UniProt Q05655 (Q05655 whole entry, looked up): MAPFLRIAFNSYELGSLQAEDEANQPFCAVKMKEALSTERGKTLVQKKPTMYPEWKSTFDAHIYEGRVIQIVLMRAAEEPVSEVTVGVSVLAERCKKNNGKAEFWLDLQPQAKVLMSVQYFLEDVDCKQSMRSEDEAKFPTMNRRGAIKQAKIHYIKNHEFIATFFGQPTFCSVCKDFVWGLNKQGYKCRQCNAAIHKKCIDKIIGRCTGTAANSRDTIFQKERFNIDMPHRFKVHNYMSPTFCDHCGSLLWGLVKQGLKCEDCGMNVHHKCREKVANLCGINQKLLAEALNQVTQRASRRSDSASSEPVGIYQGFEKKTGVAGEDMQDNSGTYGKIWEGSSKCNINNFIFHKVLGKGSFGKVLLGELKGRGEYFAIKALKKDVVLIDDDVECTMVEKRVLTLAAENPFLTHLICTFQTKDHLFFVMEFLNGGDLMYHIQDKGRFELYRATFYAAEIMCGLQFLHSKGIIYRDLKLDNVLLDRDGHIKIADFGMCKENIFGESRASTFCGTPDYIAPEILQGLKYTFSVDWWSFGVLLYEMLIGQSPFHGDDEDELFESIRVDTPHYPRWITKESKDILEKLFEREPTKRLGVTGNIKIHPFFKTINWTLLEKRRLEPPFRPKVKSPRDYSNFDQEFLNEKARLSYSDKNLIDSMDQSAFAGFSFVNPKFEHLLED
active: sotrastaurin -0.256
inactive: saracatinib -0.026 | alvocidib -0.1 | Tubastatin A -0.007 | [1] 0.002 | defactinib -0.002 | rucaparib -0.031 | [2] -0.033 | encorafenib -0.029 | [3] -0.024 | [4] -0.019 | filanesib -0.004 | zotarolimus 0.032 | idasanutlin -0.017 | alisertib 0.037 | [5] -0.003 | gefitinib -0.002 | [6] 0.074 | lapatinib 0.02 | pictilisib 0.026

PIP4P1 isoform 2 (UniProt Q86T03)
Chain of UniProt Q86T03 (Q86T03 whole entry, looked up): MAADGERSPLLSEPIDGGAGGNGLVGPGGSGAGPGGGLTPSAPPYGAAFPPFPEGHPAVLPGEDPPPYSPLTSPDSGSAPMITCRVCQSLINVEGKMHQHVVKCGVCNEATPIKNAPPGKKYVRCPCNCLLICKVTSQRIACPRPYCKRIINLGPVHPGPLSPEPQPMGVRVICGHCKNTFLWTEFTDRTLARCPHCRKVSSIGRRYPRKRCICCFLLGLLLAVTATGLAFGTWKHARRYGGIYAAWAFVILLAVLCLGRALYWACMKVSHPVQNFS
active: filanesib -0.32
inactive: saracatinib 0.014 | sotrastaurin -0.108 | alvocidib 0.066 | Tubastatin A -0.005 | [1] 0 | defactinib 0.039 | rucaparib -0.026 | [2] -0.059 | encorafenib -0.027 | [3] 0.015 | [4] 0.089 | zotarolimus 0.004 | idasanutlin 0.002 | alisertib 0.032 | [5] -0.072 | gefitinib -0.018 | [6] -0.058 | lapatinib 0.06 | pictilisib -0.061

PRPF38A (UniProt Q8NAV1)
Chain of UniProt Q8NAV1 (Q8NAV1 whole entry, looked up): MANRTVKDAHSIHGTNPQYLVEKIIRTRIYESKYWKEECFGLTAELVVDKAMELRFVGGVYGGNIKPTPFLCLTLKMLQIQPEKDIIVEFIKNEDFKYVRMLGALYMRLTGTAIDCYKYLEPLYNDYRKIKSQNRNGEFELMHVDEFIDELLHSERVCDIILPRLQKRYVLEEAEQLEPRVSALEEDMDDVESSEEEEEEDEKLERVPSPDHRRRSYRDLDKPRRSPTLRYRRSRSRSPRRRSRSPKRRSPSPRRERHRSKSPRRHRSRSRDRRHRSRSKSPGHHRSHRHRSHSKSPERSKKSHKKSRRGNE
inactive: saracatinib 0.019 | sotrastaurin 0.016 | alvocidib -0.024 | Tubastatin A -0.024 | [1] 0.052 | defactinib -0.036 | rucaparib 0.121 | [2] -0.035 | encorafenib -0.034 | [3] -0.008 | [4] -0.113 | filanesib 0.046 | zotarolimus -0.014 | idasanutlin 0.035 | alisertib -0.033 | [5] 0.041 | gefitinib 0.009 | [6] 0.002 | lapatinib -0.035 | pictilisib 0.085

PSMD13 (UniProt Q9UNM6)
inactive: saracatinib -0.073 | sotrastaurin 0 | alvocidib 0.061 | Tubastatin A 0.038 | [1] 0.027 | defactinib 0.068 | rucaparib 0.024 | [2] 0.043 | encorafenib 0.063 | [3] 0.003 | [4] -0.127 | filanesib 0.095 | zotarolimus 0.009 | idasanutlin -0.054 | alisertib -0.04 | [5] -0.025 | gefitinib -0.026 | [6] -0.05 | lapatinib 0.038 | pictilisib -0.01

PSMD1 (UniProt Q99460)
inactive: saracatinib -0.033 | sotrastaurin -0.064 | alvocidib 0.051 | Tubastatin A 0.016 | [1] 0 | defactinib 0.087 | rucaparib -0.003 | [2] 0.048 | encorafenib 0.062 | [3] 0.018 | [4] 0.009 | filanesib -0.002 | zotarolimus 0.011 | idasanutlin -0.005 | alisertib -0.126 | [5] -0.077 | gefitinib -0.046 | [6] -0.056 | lapatinib 0.069 | pictilisib -0.052

PECAM1 (UniProt P16284)
inactive: saracatinib 0.062 | sotrastaurin 0.062 | alvocidib 0.005 | Tubastatin A 0.096 | [1] -0.076 | defactinib 0 | rucaparib 0 | [2] 0.003 | encorafenib -0.092 | [3] -0.007 | [4] 0.018 | filanesib 0.114 | zotarolimus -0.002 | idasanutlin -0.029 | alisertib -0.053 | [5] 0.025 | gefitinib 0.02 | [6] 0.063 | lapatinib -0.021 | pictilisib 0.12

POLR2D (UniProt O15514)
inactive: saracatinib 0.064 | sotrastaurin 0.015 | alvocidib 0.22 | Tubastatin A -0.064 | [1] -0.114 | defactinib 0.165 | rucaparib 0.056 | [2] 0.026 | encorafenib 0.003 | [3] -0.038 | [4] 0.02 | filanesib 0.009 | zotarolimus -0.029 | idasanutlin -0.083 | alisertib -0.159 | [5] -0.021 | gefitinib -0.001 | [6] 0.043 | lapatinib 0.017 | pictilisib -0.026

PIGG (UniProt Q5H8A4)
active: [2] 0.27
inactive: saracatinib -0.02 | sotrastaurin -0.015 | alvocidib -0.011 | Tubastatin A -0.037 | [1] 0.013 | defactinib 0.175 | rucaparib -0.013 | encorafenib 0.07 | [3] -0.057 | [4] -0.01 | filanesib -0.062 | zotarolimus 0.073 | idasanutlin 0.019 | alisertib -0.048 | [5] 0.098 | gefitinib -0.122 | [6] 0.049 | lapatinib 0.046 | pictilisib 0.017

PPP1CA (UniProt P62136)
active: [4] 0.263
inactive: saracatinib 0.036 | sotrastaurin -0.03 | alvocidib -0.027 | Tubastatin A -0.024 | [1] -0.009 | defactinib -0.033 | rucaparib -0.008 | [2] -0.028 | encorafenib -0.009 | [3] 0.018 | filanesib 0.012 | zotarolimus -0.032 | idasanutlin 0.016 | alisertib 0.024 | [5] 0.015 | gefitinib 0.032 | [6] 0.023 | lapatinib 0.001 | pictilisib 0.013

PPP6R1 (UniProt Q9UPN7)
Chain of UniProt Q9UPN7 (Q9UPN7 whole entry, looked up): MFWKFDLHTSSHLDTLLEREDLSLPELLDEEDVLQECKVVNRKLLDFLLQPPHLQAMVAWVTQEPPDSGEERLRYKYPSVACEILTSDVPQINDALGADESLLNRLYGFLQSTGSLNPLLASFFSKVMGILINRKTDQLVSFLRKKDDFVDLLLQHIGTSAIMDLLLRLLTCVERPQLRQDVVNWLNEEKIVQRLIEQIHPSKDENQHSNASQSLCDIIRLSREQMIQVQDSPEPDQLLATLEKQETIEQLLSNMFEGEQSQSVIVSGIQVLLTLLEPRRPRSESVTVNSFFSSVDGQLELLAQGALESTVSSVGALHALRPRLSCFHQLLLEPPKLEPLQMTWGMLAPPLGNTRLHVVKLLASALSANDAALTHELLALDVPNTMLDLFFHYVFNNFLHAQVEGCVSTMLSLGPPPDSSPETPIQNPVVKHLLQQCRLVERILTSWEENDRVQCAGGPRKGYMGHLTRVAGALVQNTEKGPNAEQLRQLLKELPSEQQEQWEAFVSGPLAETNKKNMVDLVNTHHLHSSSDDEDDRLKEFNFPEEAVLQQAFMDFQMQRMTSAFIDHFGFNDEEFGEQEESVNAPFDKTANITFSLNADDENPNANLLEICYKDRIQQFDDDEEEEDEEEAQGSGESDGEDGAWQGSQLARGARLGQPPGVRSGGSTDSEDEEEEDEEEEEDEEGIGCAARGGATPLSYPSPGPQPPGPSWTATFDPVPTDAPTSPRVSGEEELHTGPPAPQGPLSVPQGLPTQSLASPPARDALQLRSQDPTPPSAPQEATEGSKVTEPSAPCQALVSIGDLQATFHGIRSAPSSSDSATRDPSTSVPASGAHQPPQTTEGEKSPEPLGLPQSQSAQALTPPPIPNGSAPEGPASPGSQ
inactive: saracatinib 0.058 | sotrastaurin -0.064 | alvocidib -0.017 | Tubastatin A -0.08 | [1] 0.038 | defactinib -0.058 | rucaparib -0.013 | [2] -0.044 | encorafenib 0.034 | [3] -0.027 | [4] -0.002 | filanesib -0.072 | zotarolimus -0.005 | idasanutlin -0.032 | alisertib -0.098 | [5] -0.055 | gefitinib 0.012 | [6] 0.014 | lapatinib 0.016 | pictilisib 0

PCLAF (UniProt Q15004)
Chain of UniProt Q15004 (Q15004 whole entry, looked up): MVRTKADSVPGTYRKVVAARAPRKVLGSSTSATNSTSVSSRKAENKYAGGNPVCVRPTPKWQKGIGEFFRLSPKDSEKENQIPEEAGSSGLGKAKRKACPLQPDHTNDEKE
inactive: saracatinib 0.057 | sotrastaurin 0.057 | alvocidib 0.138 | Tubastatin A 0.08 | [1] -0.094 | defactinib 0.076 | rucaparib -0.094 | [2] -0.161 | encorafenib -0.046 | [3] 0.093 | [4] -0.115 | filanesib 0.158 | zotarolimus -0.172 | idasanutlin 0.066 | alisertib -0.035 | [5] -0.018 | gefitinib -0.057 | [6] -0.162 | lapatinib 0.033 | pictilisib -0.015

PUF60 (UniProt Q9UHX1)
Chain of UniProt Q9UHX1 (Q9UHX1 whole entry, looked up): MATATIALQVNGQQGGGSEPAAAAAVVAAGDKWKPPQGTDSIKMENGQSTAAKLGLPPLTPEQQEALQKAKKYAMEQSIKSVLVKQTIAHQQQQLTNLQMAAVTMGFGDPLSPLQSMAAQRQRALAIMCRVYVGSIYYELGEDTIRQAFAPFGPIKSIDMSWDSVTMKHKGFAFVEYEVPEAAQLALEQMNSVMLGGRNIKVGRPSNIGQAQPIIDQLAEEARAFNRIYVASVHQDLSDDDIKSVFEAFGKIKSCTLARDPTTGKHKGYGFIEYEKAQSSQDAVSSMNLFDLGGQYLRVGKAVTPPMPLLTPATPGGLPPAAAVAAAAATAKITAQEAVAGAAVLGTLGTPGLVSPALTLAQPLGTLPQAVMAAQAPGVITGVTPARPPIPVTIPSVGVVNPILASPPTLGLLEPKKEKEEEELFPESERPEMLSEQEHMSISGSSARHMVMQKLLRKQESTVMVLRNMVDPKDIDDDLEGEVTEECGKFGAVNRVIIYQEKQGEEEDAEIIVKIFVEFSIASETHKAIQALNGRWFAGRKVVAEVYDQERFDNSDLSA
inactive: saracatinib 0 | sotrastaurin -0.035 | alvocidib -0.138 | Tubastatin A 0.048 | [1] -0.197 | defactinib -0.173 | rucaparib -0.003 | [2] -0.007 | encorafenib 0.049 | [3] -0.012 | [4] 0.007 | filanesib 0.087 | zotarolimus 0.026 | idasanutlin 0.022 | alisertib -0.05 | [5] -0.028 | gefitinib 0.014 | [6] 0.008 | lapatinib 0.063 | pictilisib 0

PDS5B (UniProt Q9NTI5)
Chain of UniProt Q9NTI5 (Q9NTI5 whole entry, looked up): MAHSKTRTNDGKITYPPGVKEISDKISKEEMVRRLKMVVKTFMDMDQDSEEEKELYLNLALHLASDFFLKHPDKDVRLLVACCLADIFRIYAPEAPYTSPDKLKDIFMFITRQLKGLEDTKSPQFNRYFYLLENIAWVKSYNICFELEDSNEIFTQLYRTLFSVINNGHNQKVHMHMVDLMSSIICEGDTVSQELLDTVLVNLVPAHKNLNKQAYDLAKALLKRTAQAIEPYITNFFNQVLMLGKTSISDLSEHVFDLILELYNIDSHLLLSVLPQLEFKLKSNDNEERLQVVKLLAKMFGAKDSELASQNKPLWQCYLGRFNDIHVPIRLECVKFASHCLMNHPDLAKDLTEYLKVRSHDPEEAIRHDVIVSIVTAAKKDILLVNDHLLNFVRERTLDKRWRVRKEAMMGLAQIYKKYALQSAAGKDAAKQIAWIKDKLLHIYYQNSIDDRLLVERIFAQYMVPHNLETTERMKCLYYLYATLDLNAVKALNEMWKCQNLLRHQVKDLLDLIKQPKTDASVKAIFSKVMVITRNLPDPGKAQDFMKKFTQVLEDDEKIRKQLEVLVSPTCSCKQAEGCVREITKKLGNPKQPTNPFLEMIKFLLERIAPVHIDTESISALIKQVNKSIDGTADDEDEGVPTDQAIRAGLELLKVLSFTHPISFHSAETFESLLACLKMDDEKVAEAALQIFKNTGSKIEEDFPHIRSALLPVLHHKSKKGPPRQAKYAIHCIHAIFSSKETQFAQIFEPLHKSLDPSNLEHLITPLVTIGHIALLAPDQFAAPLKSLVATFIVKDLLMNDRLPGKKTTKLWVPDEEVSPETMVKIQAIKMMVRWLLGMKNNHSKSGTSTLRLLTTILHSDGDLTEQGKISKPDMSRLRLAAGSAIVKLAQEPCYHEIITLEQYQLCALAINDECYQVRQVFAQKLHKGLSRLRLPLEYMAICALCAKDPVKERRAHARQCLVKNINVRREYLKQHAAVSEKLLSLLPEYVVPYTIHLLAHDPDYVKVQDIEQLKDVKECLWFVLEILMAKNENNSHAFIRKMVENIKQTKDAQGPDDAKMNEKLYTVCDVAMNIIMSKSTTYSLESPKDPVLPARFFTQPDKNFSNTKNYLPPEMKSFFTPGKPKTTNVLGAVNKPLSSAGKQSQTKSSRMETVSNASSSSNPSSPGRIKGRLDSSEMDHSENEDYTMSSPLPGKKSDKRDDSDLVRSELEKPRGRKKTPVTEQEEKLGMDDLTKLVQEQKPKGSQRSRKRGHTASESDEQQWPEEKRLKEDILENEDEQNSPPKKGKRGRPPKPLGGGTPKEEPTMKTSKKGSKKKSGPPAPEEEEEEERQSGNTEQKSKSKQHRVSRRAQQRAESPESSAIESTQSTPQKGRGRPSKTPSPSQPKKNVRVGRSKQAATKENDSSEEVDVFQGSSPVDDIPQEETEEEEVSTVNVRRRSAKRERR
inactive: saracatinib -0.134 | sotrastaurin 0.039 | alvocidib -0.097 | Tubastatin A 0.14 | [1] -0.169 | defactinib -0.101 | rucaparib -0.088 | [2] 0.014 | encorafenib 0 | [3] 0.032 | [4] 0.065 | filanesib 0.104 | zotarolimus 0.037 | idasanutlin -0.07 | alisertib -0.05 | [5] -0.188 | gefitinib 0.123 | [6] 0.078 | lapatinib -0.206 | pictilisib 0.066
